Screening results from PubChem BioAssay.
Most compounds without a hit are left out; they make up all but 3.2% or so of the library.
LMNA splice mod – LMNA splicing modulation. Potency, µM (series often up to 46.1 µM), hits mostly inhibitors. HeLa LMNA splicing GFP/RFP minigene ratio, 48 h. 200,000 compounds, 0.01% hits. AID 1487; active means well fitted inhibition curve with a large enough effect in the signal ratio, with a control signal flat, not every such curve was filed as active; inconclusive means small, poorly fitted or top-dose-only effect, or effect the other way, or a change in a side signal; the % refers to the signal ratio
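Read-out is the ratio of GFP to DsRed2 object intensity, acquired by 488 nm laser-scanning cytometry on HeLa lamin A-EGFP minigene reporter cells. Compound incubation 48 hrs at 37 °C in Opti-MEM with 2% FBS; DMSO 0.5% final.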
Tau fluor cs – counter-screen for tau fibril formation inhibitors; Potency, µM (series often up to 57.7 µM); 280,000 compounds, 0.93% hits; tau K18 P301L Alexa594 fluorescence, heparin fibrillization; further: nearly all actives have a fitted effect of over 55% in size
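Human tau K18 P301L (15 uM unlabeled, 0.24 uM Alexa 594-labeled) in 100 mM sodium acetate pH 7 with 20 uM heparin, 6 hr at 37 C. ThT 30 uM added, 1 hr ambient; Alexa 594 FP and total fluorescence read at 555/632 nm.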
CBFb RUNX1 block – blocks binding between human CBF-beta and RUNX1 | Q01196+Q13951 | AlphaScreen CBFb-His/RUNX1-biotin binding, biochemical | Potency, µM (titrated, usually from 59.8 µM), hits mostly inhibitors | 230,000 tested, under 10 active | AID 1477
Target sequence (Q01196 whole entry, looked up): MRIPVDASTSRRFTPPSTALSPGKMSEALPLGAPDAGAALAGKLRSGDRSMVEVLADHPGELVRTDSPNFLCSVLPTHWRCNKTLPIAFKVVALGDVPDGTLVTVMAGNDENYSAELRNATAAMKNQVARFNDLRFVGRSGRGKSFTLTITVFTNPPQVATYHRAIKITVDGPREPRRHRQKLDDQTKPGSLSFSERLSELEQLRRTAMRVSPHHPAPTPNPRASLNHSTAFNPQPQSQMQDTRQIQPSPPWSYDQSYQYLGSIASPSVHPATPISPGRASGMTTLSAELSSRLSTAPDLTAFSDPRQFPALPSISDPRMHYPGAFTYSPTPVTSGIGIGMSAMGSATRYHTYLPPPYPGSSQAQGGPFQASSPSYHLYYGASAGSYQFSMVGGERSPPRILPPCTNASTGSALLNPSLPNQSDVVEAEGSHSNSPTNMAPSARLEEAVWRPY
Target sequence (Q13951 whole entry, looked up): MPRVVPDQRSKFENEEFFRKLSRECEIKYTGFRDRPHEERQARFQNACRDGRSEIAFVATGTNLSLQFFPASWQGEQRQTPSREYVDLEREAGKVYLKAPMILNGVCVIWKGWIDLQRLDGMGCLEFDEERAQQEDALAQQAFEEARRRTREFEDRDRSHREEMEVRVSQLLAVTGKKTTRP
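Bead-based AlphaScreen assay; binding partners His-tagged CBF-beta and biotinylated RUNX1 at 30 nM each. Compound exposure 15 min after a 20-min protein preincubation; bead step 90 min; all steps at room temperature.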
Tau fibril FP – blocks human tau fibril formation measured by polarization | Potency, µM (doses to about 57.7 µM), usual class: inhibitors | K18 P301L tau heparin fibrillization, Alexa594 FP, 6 h | P10636 | 280,000 compounds, 0.39% hits | AID 1468; further: nearly all actives have a fitted effect of over 55% in size
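Steps: dispense K18 P301L tau (15 uM plus 0.24 uM Alexa 594 tracer, final) in pH 7 sodium acetate; add compound; add heparin (20 uM final); incubate 6 hr, 37 C; add ThT (30 uM final); after 1 hr ambient, read FP.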
KDM4E inh – JMJD2E (human) inhibition; 230,000 compounds, 1.6% hits; Potency, µM (highest dose often 57.1 µM), most hits filed as inhibitors; JMJD2E catalytic domain, FDH-coupled NADH fluorescence (FDH is formaldehyde dehydrogenase); AID 2147; B2RXH2; active means well fitted inhibition curve with a large enough effect, not every such curve was filed as active; inconclusive means small, poorly fitted or top-dose-only effect, or another doubt; inactive means no such curve, though single readings can be large or run the other way; further: nearly all actives have a fitted effect of over 50% in size
Tau fibril ThT – inhibitors of human tau fibril formation, thioflavin T binding; P10636; recombinant tau K18 P301L, heparin-induced fibrillization, ThT fluorescence; Potency, µM (doses to about 57.4 µM), most hits filed as inhibitors; 270,000 compounds, 2.1% hits; AID 1460; further: nearly all actives have a fitted effect of over 55% in size
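ThT emission at 510 nm, taken 1 hr after adding 30 uM dye, quantifies aggregates formed when 20 uM heparin acts on human tau K18 P301L for 6 hr at 37 C.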
A number is an active result; i = inactive; ? = inconclusive; nt = no result shown; [ ] = dose if it differs, or a comment. Unless noted, the call rests on the fitted dose curve; in most records, active means well fitted curve in the direction sought with a large enough effect; inconclusive means small, poorly fitted or top-dose-only effect, or another doubt; inactive means no such curve, though single readings can be large; an effect the other way counts as inactive or inconclusive.

SMILES	LMNA splice mod	Tau fluor cs	CBFb RUNX1 block	Tau fibril FP	KDM4E inh	Tau fibril ThT
CCOC(=O)c1c(S(=O)(=O)NCC(=O)N(C)c2ccc(C)cc2)c(C)n(C)c1C	i	i	nt	i	nt	i
COc1ccc(/C=N/NC(=O)c2nn(-c3ccc(C)c(C)c3)c(=O)c3ccccc23)cc1	i	i	i	i	?	i
COc1ccc2c(=O)c(OC)c(-c3ccccc3)oc2c1	i	?	nt	i	?	?
CCOC(=O)CSc1nc(N)c(C(=O)Nc2ccc(N(C)C)cc2)s1	i	?	i	i	i	16µM
CC1=CC(C)(C)n2c(O)c(N=N)c3c(C)c(C)cc1c32	nt	?	?	i	?	25µM
COC(=O)c1c(-c2cccs2)csc1NC(=O)c1cc(OC)c(OC)c(OC)c1	i	i	nt	?	nt	11µM
CCNc1cc(N2CCCC2)ccc1[N+](=O)[O-]	i	i	i	i	i	11.2µM
CCN(CC)c1ccc(N=Cc2ccccc2[N+](=O)[O-])cc1	?	?	i	?	5µM	14µM
CCn1c(C)nc2cc(C(=O)N/N=C/c3cccc(O)c3O)ccc21	nt	i	?	i	3.55µM	?
CC(/C=N/NC(=O)Cc1cccn1C)=C\c1ccco1	i	i	?	?	?	28µM
CN1C(=O)/C(=C/c2ccc(O)c([N+](=O)[O-])c2)NC1=S	?	i	i	i	i	15.8µM
Oc1ccccc1N=Cc1sc2ccccc2c1Cl	?	i	i	i	22.4µM	?
CCN(CC)c1ccc(N=Cc2ccc([N+](=O)[O-])o2)cc1	?	?	?	11µM	2.8µM	10µM
CCOC(=O)CSc1nnc2n(-c3ccccc3)c(=O)c3c4c(sc3n12)COC(C(C)C)C4 (centres undefined)	nt	i	nt	i	nt	i
CCOC(=O)c1cc(NC(=O)Nc2ccccc2Cl)c(C)nc1C	i	i	i	?	i	i
Clc1ccc(CSc2ncccn2)cc1	i	i	i	i	i	i
O=C(Nc1ccc(Cl)c(-c2nc3ccccc3[nH]2)c1)c1ccc2c(c1)OCO2	?	?	i	18µM	i	?
Cc1ccc(NCc2ccccc2OCc2ccccc2F)cc1	?	?	?	i	i	i
COc1ccc2c(/C=N/NS(=O)(=O)c3ccc(C)cc3)c[nH]c2c1	nt	13µM[quencher]	i	i	?	?
Oc1ccccc1/C=N/c1c(-c2ccco2)nc2ccccn12	i	22µM[quencher]	?	?	?	22µM
CCN(CC)c1ccc(/C=N/N2CCN(c3ccccn3)CC2)cc1	nt	?	i	i	i	1.26µM
COc1ccc(/C=N/NC(=O)c2nn(-c3ccccc3)c(=O)c3c(N)scc23)cc1	i	?	?	?	?	14.1µM
COc1ccc2nc(NNC(=O)c3cc(=O)c4ccccc4o3)sc2c1	nt	?	?	i	32µM	4.5µM
O=C(Cn1c(O)c(/C=C2\C=Nc3ccccc32)sc1=O)N1CCOCC1	nt	i	i	i	i	i
O=[N+]([O-])c1ccc(N2CCN(C(=S)Nc3cccc(F)c3)CC2)cc1	?	?	i	i	i	16µM
SMILES	LMNA splice mod	Tau fluor cs	CBFb RUNX1 block	Tau fibril FP	KDM4E inh	Tau fibril ThT
O=C1N=C(N2CCCC2C(=O)O)S/C1=C\c1ccco1 (centres undefined)	nt	i	i	i	22µM	i
CCOc1ccc(NC(=O)Nc2ccc3snnc3c2)cc1	nt	5µM[quencher]	nt	?	nt	i
COC(=O)c1c(SC)nc2ccccc2c1OCc1ccc(C)cc1	nt	i	nt	?	nt	?
Cc1cc(C)cc(NC(=O)C2CCCN(c3cnccn3)C2)c1 (centres undefined)	nt	i	nt	i	nt	i
COc1ccc(-c2c(-c3ccc(O)cc3O)n[nH]c2C(F)(F)F)cc1	nt	11.2µM[quencher]	i	i	i	i
CSc1cccc(Nc2cc(C(=O)NCCc3ccc(Cl)cc3)c3ccccc3n2)c1	nt	3.55µM[quencher]	nt	?	nt	i
COc1ccc(NC(=O)c2cc3c(s2)-c2c(C)cccc2OC3)c(OC)c1	nt	?	nt	i	nt	?
CN1/C(=C/C2CC(=O)NC2=O)C(C)(C)c2ccccc21 (centres undefined)	i	i	i	?	?	28.2µM
COc1ccc2[nH]c(=O)c(CNc3ccccc3)cc2c1	i	i	i	?	i	i
CN(C)S(=O)(=O)Oc1cccc(C(=O)Nc2ccc(Cl)c(Cl)c2)c1	?	?	i	20µM	i	i
CC(=O)N1CCc2c(sc3c2c(=O)n(-c2ccccc2)c(=O)n3CC(=O)Nc2ccccc2C)C1	nt	i	nt	i	nt	i
O=C(CCCn1c(SCC(=O)c2ccc(O)c(O)c2)nc2ccccc2c1=O)NCC1CCCO1 (centres undefined)	i	i	i	i	8.9µM	?
CCc1sc(Nc2cccc(Cl)c2)nc1-c1cc2cccc(OC)c2oc1=O	i	?	nt	i	nt	i
Cc1cccc(C(=O)Nc2ccc(C(=O)OCc3cc(=O)n4c5c(sc4n3)CCCC5)cc2)c1	i	i	nt	i	nt	i
Cc1[nH]c2ccccc2c1/C=N/NC(=O)c1cccc(F)c1	i	i	i	?	i	?
CCCCCC/C=C1\CC(C(=O)OCC)Oc2ccccc21 (centres undefined) (tested in a mixture with another compound)	nt	i	i	i	nt	i
O=C(COc1ccc(F)cc1)Nc1ccc(Cl)c(-c2nc3ccccc3[nH]2)c1	?	?	nt	28µM	nt	i
CCc1nn(CC(=O)Nc2c(C)cccc2C)c(=O)c2cc3sccc3n12	nt	i	nt	i	nt	i
CN(C)CCNC(=O)c1ccc(-n2c(-c3ccccc3)cc3c2CCCC3)cc1	i	i	nt	i	nt	?
O=C(Cn1c(-c2ccccc2)noc1=O)Nc1ccc(S(=O)(=O)N2CCOCC2)cc1	i	i	i	i	i	i
CC(=O)Nc1ccc(C(=O)N/N=C/c2cc(Br)cc(Br)c2O)cc1	i	i	i	i	i	?
Cc1c(C(=O)Nc2cccc(Cl)c2)oc2ccc(S(=O)(=O)N(C)C3CCCCC3)cc12	?	i	nt	?	nt	i
CCN1CCCC1Cn1c(-c2ccccc2)nc2c(NCc3ccccc3)nc(C)nc21 (centres undefined)	nt	i	i	i	?	i
Cn1cc(C(=O)N/N=C/c2c(O)ccc3ccccc23)ccc1=O	nt	i	i	i	i	i
Nc1c(C(=O)Nc2nccs2)sc2nc(-c3cccs3)cc(C(F)(F)F)c12	i	i	i	i	?	i
COCCn1c(=O)c(-c2ccc(OC)cc2)nc2cnc(N3CCOCC3)nc21	i	nt	nt	nt	nt	nt
CCOc1cccc(NC(=O)CSc2ncc(-c3ccccc3)[nH]2)c1	nt	?	nt	i	nt	?
O=C(/C=C/NNC(=O)c1ccc(Br)cc1)c1ccccc1	i	?	i	i	i	25.1µM
CC1(C)C2CCC1(C)C(OCC[N+](C)(C)CC(=O)OC1CCCCC1)C2 (centres undefined)	?	i	i	i	i	i
